Laboratory results: PubChem BioAssay (NCI)
The panel holds about 83,000 compounds, 20% with a hit somewhere; the sample as a whole holds those more often.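 Single-concentration screen, 48 h exposure, 96-well plates. Endpoint: percent growth. Below 10 = active.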 Unmarked numbers belong to inactive results. Calls of active or inactive are those of the source.

Columns and labels:
Experiment in all cases: NCI-60 one-dose screen, 48 h (100 = growth as untreated, 0 = no growth, -100 = all killed)
Conditions in all cases: 10 µM unless noted
HCT-15 colon = system: HCT-15 colon
HT29 colon = system: HT29 colon
SNB-75 CNS = system: SNB-75 CNS
SNB-19 CNS = system: SNB-19 CNS
U251 CNS = system: U251 CNS
SK-MEL-5 melanoma = system: SK-MEL-5 melanoma
UACC-62 melanoma = system: UACC-62 melanoma
SK-MEL-28 melanoma = system: SK-MEL-28 melanoma
PC-3 prostate = system: PC-3 prostate
LOX IMVI melanoma = system: LOX IMVI melanoma

| Compound | growth (HCT-15 colon) | growth (HT29 colon) | growth (SNB-75 CNS) | growth (SNB-19 CNS) | growth (U251 CNS) | growth (SK-MEL-5 melanoma) | growth (UACC-62 melanoma) | growth (SK-MEL-28 melanoma) | growth (PC-3 prostate) [%] | growth (LOX IMVI melanoma) |
| --- | --- | --- | --- | --- | --- | --- | --- | --- | --- | --- |
| CCOC(=O)c1sc(NS(=O)(=O)c2ccccc2)nc1C | 115% | 124% | 97.9% | 107% | 109% | 99.3% | 103% | 123% | – | – |
| Nc1nc2c(c3ncncc13)C(c1cccc(C(F)(F)F)c1)Cc1ncncc1-2 (stereo not given) | 27% | 9.73% (active) | 8.31% (active) | 33.9% | – | 21.1% | 43.4% | – | 26.4 | 36.8% |
| O=C1c2ccccc2CCc2ccccc21 | 105% | 103% | 91.8% | 100% | 93.1% | 98.6% | 95.6% | 106% | – | 93.6% |
| Nc1ccc(S(=O)(=O)Nc2cc(F)cc(F)c2)cc1 | 105% | 102% | 92.8% | 104% | 98.1% | 106% | 88.3% | 120% | – | 91.5% |
| CC(=O)c1ccc2c(c1)c1ccccc1n2C | 102% | 91.1% | 82.5% | 90.8% | 94.8% | 103% | 83.2% | 107% | – | 97.1% |
| CC(=O)Nc1nc(C)c(C(=O)N/N=C/N2CCCCC2)s1 | 111% | 109% | 81.6% | 103% | 105% | 113% | 107% | 114% | – | 103% |
| C/C=C/C/C=C/[C@H](C)C[C@H](O)[C@@H]1C[C@@H]2O[C@H]2/C=C/[C@@H]2OC(C)(C)O[C@H]2/C=C/C[C@H](C)CC(=O)O1 | 19.7% | 28.1% | 36.3% | 62.2% | 30% | 31% | 8.91% (active) | 59.3% | – | 44.3% |
| CCOC(=O)CSSCC(=O)OCC | 102% | 112% | 94.4% | 108% | 98.4% | 99.8% | 98.4% | 107% | – | 111% |
| CCOC(=O)CCCCCCCCC(=O)OCC | 117% | 109% | 102% | 103% | 97.2% | 107% | 102% | 110% | – | 96.9% |
| O=C(Nc1ccc(-n2cc(-c3ccncc3)c(-c3ccc(Cl)c(O)c3)n2)cc1)c1cc(Cl)cc(Cl)c1 | 11.1% | 1.94% (active) | 16.4% | 72.4% | 41.9% | -85.1% (active) | 39.2% | 29.7% | – | 40.3% |
| CSC1=Nc2c(c(C)c(-c3ccccc3)n2CCCCl)C2=NC(=O)CN12 | 64.9% | 23.5% | 21.2% | 81.2% | 51.6% | 50.7% | 36.7% | 55.9% | – | 49.8% |
| O=C(/C=C1\C(=O)N(Cc2ccccc2)c2ccccc21)c1ccc(OCCN2CCCCC2)cc1 | -49.9% (active) | -58% (active) | 78.7% | 88.1% | 50.7% | 94.9% | 69.5% | 96.9% | – | -37.2% (active) |
| CCCC(=O)NNc1[nH]c(-c2cc(OC)c(OC)c(OC)c2)cc1C(=O)OCC | 116% | 114% | 114% | 110% | 103% | 112% | 102% | 122% | – | 105% |
| CC1=C(C)C[C@]2(C(=O)O[C@H]3CCCC[C@@H]32)[S@](=O)C1 | 112% | 95.3% | 98.4% | 105% | 98.8% | 107% | 104% | 118% | – | 97.6% |
| CCCCCCCCC1OC1CCCCCCCC(=O)O (stereo not given) | 96.6% | 118% | 92.9% | 101% | 91.3% | 98% | 88.5% | 110% | – | 109% |
| COC(=O)[C@@H]1[C@H](O)[C@H](C)[C@H](O)[C@H](C)/C=C\C=C(C)C(=O)Nc2c(C)c(OC(C)=O)c3c(c2O)C(=O)C(C)=C2OCOC(=C23)C(C)=C[C@@](C)(O)[C@H](O)[C@@H](C)[C@H]1OC(C)=O | 118% | 110% | 86.6% | 113% | 111% | 103% | 113% | 138% | – | 104% |

| Compound | growth (HCT-15 colon) | growth (HT29 colon) | growth (SNB-75 CNS) | growth (SNB-19 CNS) | growth (U251 CNS) | growth (SK-MEL-5 melanoma) | growth (UACC-62 melanoma) | growth (SK-MEL-28 melanoma) | growth (PC-3 prostate) [%] | growth (LOX IMVI melanoma) |
| --- | --- | --- | --- | --- | --- | --- | --- | --- | --- | --- |
| O=C(Nc1ccc(-n2cc(-c3ccncc3)c(-c3ccc(Cl)c(O)c3)n2)cc1)Nc1ccc(Cl)c(C(F)(F)F)c1 | 2.66% (active) | -92.4% (active) | -11.6% (active) | 27.4% | -31.4% (active) | -89.4% (active) | -25% (active) | -28.3% (active) | – | 5.17% (active) |
| C=CC1CN2CCC1CC2C(O)c1ccnc2ccc(OC)cc12 (stereo not given) | 104% | 98.6% | 78.2% | 96.1% | 103% | 97.9% | 100% | 115% | – | 93.3% |
| COc1cc(-c2cc3cnccc3c3nc(N)c4ccncc4c23)cc(OC)c1OC | 38.5% | 47.6% | -2.5% (active) | 53.3% | – | 44.6% | 41.6% | – | 37.3 | 36.1% |
| CC(=O)/C(=C\c1c(-c2ccccc2)[nH]c2ccccc12)S(=O)(=O)c1ccccc1 | 13.5% | 11.3% | -23.1% (active) | 53.7% | 17.5% | – | 13.6% | 26.8% | – | – |
| CCn1cnc(C[C@H](NC(=O)[C@@H](NC(=O)Nc2cc(C(F)(F)F)cc(C(F)(F)F)c2)C(C)(C)C)C(=O)OC)c1 | -68% [100 µM] (active) | -82.9% [100 µM] (active) | -98.8% [100 µM] (active) | -98.2% [100 µM] (active) | -94.5% [100 µM] (active) | -98% [100 µM] (active) | -98.7% [100 µM] (active) | -96% [100 µM] (active) | – | – |
| Cc1nc(N)sc1C(=O)NCCO | 108% | 112% | 105% | 101% | 106% | 103% | 93.8% | 113% | – | 104% |
| CCOC(=O)c1c2c(cn1Cc1ccccc1)-c1oncc1CC2 | 105% | 111% | 84% | 84.9% | 72.7% | 102% | 91.9% | 108% | – | 98.9% |
| COCC(=O)NNc1[nH]c(-c2ccc(OC)cc2)cc1C#N | 107% | 110% | 120% | 114% | 103% | 117% | 99.4% | 120% | – | 110% |
| OC(c1ccccc1)(c1ccccc1)C(F)(F)F | 107% | 103% | 111% | 113% | 109% | 109% | 102% | 117% | – | 105% |
| O=C(Nc1cccc2[nH]c(C(F)(F)F)nc12)c1ccc(F)cc1 | 96.9% | 99.3% | 97.3% | 78.6% | 71.7% | 69.5% | 51.6% | 79.7% | – | 87.8% |
| CCCCCCCCCCC(C[N+](C)(C)C/C=C/c1ccccc1)C(O)c1ccccc1 (stereo not given) | 79.1% | -79.8% (active) | 5.59% (active) | 35.8% | -93.9% (active) | – | 17.4% | 21.2% | – | – |
| CC1(C)C(O)NC(Cl)=C(C#N)C1(C#N)C#N (stereo not given) | 153% | 101% | 98.4% | 105% | 110% | 114% | 131% | 108% | – | 109% |
| Nc1ncn([C@@H]2O[C@H](CO)[C@@H](O)C2(F)F)c(=O)n1 | 52.2% | 70.1% | 65% | 58.9% | – | 70.8% | 47.3% | – | 63.6 | 34.5% |
| Cc1nc(NC(=O)NC2CCCCC2)sc1C(=O)NN | 91.5% | 95.5% | 110% | 102% | 98.5% | 106% | 90.8% | 102% | – | 93.5% |
| O=C(/C=C\c1ccccc1Cl)c1ccccc1 | 89.9% | 92.3% | 86.7% | 94.9% | 79.3% | 92.2% | 89.7% | 110% | – | 82.1% |
